Survival data for 25 compounds are collected here from PubChem BioAssay AID463173 (ICCB-Longwood Screening Facility, Harvard Medical School, 2010).

In all, about 52,000 compounds went through this assay and about 1,700 (3.3%) were called active. The sample holds actives, similar compounds and a random draw of the others, so the mix is not that of the screen. Rule as the data show it: active = survival mostly below about 52% (no sharp cut-off); inactive = mostly above about 56%.

The test system of the test is Wild type. Briefly: growth inhibition of S. aureus wild type versus tarO mutant, primary screen, teichoic acid synthesis inhibitors, RN4220, OD600 (AID 463173). The following applies: S. aureus RN4220 wild type/DeltatarO growth, OD600, 18 h, hits give low values, screened at 18.75 µg/mL (by protocol).
For the compound `Cc1ccccc1C(=O)Nc1ccc2c(c1)CCCN2C(=O)c1cccs1`, the survival is 77% (inactive).
Consider `COCCn1c(SCC(=O)c2c[nH]c3ccccc23)nc2cc(C(=O)NCC(C)C)ccc2c1=O`, for which the survival is 73% (inactive).
As for `CCS(=O)(=O)NCCc1csc2nc(-c3ccc(C)cc3)nn12`, the survival was 59% (inactive).
The result for `CCC(CC)C(=O)Nc1cc(-c2cn3cccnc3n2)ccc1OC` reads 117% (inactive); that for `O=C(c1cc2ccc3cccnc3c2[nH]1)N1CCN(c2cccc(C(F)(F)F)c2)CC1`, -2% (active); that for `Cc1ccccc1Cn1cnc2ccccc21`, 116% (inactive).
For `COc1cccc(-c2nc3c(c(SCc4ccccc4)n2)Cc2c(CO)cnc(C)c2O3)c1`, the survival was 101% (inactive).
Under `CCOC(=O)C1(CC)C(=O)OC(C(=O)NC2CCCCC2)C1C` (stereo not given) stands 112% (inactive); under `COc1ccc(C(=O)NCCN=C2NS(=O)(=O)c3ccccc32)cc1`, 108% (inactive); under `COC(=O)c1ccccc1NC(=O)c1c(C)oc2ncn(C)c(=O)c12`, 95% (inactive).
On to `COc1ccc(S(=O)(=O)Nc2ccc(-c3cn4c(C)csc4n3)cc2)cc1`, for which the survival is 78% (inactive).
Under `COc1ccc2sc(N(Cc3cccnc3)C(=O)c3cccs3)nc2c1` stands 64% (inactive).
As for `COc1ccc(-c2cc(C)no2)cc1S(=O)(=O)N1CCOc2ccccc21`, the survival is 80% (inactive).
`CCOc1ccc(-n2nc(CO)c(C(=O)NCC(C)O)n2)cc1` (stereo not given): the survival was 81% (inactive).
Under `Cc1nc2ccccc2c(=O)n1-c1ccc(NC(=O)c2cccc([N+](=O)[O-])c2)cc1` stands 59% (inactive); under `Cc1ccc(CNC(=O)CN2C(=O)CCn3nc(-c4ccccc4)cc32)cc1`, 68% (inactive).
Take `CCc1ccccc1NC(=O)Cn1c(SCc2ccc(F)cc2)nc2ccncc21`: the survival was 48% (inactive).
Under `CCc1ccc(CNC(=O)c2cc3c(=O)n(Cc4cccs4)ccc3nc2C)cc1` stands 0% (active); under `Cc1ccsc1CCN1C(=O)N(c2ccc(F)cc2)C(=O)C1CC(=O)Nc1ccccc1` (stereo not given), 72% (inactive).
The result for `COc1ccc(NC(=O)Cn2c(=O)oc3cc(S(=O)(=O)N4CCCC4)ccc32)cc1OC` reads 79% (inactive); that for `Cc1cc2ncn(CCCCOc3ccccc3)c2cc1C`, 20% (active); that for `COc1ccc(S(=O)(=O)N(CC(=O)Nc2ccccc2Br)Cc2ccccc2)cc1`, 77% (inactive).
For the compound `COC(=O)c1ccc(NC(=O)CN2CCCN(Cc3ccc(Cl)cc3)S2(=O)=O)cc1`, the survival is 110% (inactive).
The result for `O=C(NCc1ccccc1Cl)c1ccc(CSCc2ccccc2Cl)o1` reads 66% (inactive); that for `COc1cc(NC(=O)CC2C(=O)N(c3cccc(C)c3)C(=O)N2Cc2cccs2)cc(OC)c1` (stereo not given), 53% (inactive).
